A selection: hits, their analogues and other compounds. The true share with any hit is near 11%.
IMPase Li cell: IMPase inhibition in cells with lithium potentiation; CHO-M1 cells, IP1 TR-FRET (IP-One), carbachol + lithium; Potency, µM (highest dose often 59.4 µM), for the others: at the top dose activity, negative = IMPase inhibition, most hits filed as inhibitors; 210,000 tested, 0.35% active; AID 1457;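 also: IP1 builds up when IMPase is blocked and the TR-FRET signal falls; potency is read from the fitted curve at half-maximal effect; plate controls were basal vehicle for no effect and high inhibitor control for full effect; nearly all actives have a fitted effect of over 50% in size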
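IP1 accumulation measured by competitive TR-FRET in lysed CHO-M1 cells after 30 min compound exposure at 37C, with a small lithium addition to potentiate weak responses. Hill-equation AC50 from ratio and donor-channel data.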
ALDH1A1 inh: inhibitors of human aldehyde dehydrogenase 1A1 | Purified ALDH1A1, NADH fluorescence, propionaldehyde substrate | Potency, µM (highest dose often 75.3 µM), inactives show top-dose activity, negative = inhibition, usual class: inhibitors | 220,000 tested, 7.3% active; active = well fitted inhibition curve with a large enough effect, not every such curve was filed as active; inconclusive = small, poorly fitted or top-dose-only effect, or another doubt; inactive = no such curve, though single readings can be large or run the other way;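 also: potency is read from the fitted curve at half-maximal effect; plate controls were no enzyme wells and a reference inhibitor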
ALOX12 inhib: blocks human 12-lipoxygenase activity; Potency, µM (doses to about 57.1 µM), for the others: at the highest dose activity change, negative = inhibition, most hits filed as inhibitors; purified 12-hLO, xylenol orange hydroperoxide absorbance; AID 1452; 150,000 tested, 0.12% active; also: potency is read from the fitted curve at half-maximal effect; nearly all actives have a fitted effect of over 55% in size
Target sequence (P18054 whole entry, looked up): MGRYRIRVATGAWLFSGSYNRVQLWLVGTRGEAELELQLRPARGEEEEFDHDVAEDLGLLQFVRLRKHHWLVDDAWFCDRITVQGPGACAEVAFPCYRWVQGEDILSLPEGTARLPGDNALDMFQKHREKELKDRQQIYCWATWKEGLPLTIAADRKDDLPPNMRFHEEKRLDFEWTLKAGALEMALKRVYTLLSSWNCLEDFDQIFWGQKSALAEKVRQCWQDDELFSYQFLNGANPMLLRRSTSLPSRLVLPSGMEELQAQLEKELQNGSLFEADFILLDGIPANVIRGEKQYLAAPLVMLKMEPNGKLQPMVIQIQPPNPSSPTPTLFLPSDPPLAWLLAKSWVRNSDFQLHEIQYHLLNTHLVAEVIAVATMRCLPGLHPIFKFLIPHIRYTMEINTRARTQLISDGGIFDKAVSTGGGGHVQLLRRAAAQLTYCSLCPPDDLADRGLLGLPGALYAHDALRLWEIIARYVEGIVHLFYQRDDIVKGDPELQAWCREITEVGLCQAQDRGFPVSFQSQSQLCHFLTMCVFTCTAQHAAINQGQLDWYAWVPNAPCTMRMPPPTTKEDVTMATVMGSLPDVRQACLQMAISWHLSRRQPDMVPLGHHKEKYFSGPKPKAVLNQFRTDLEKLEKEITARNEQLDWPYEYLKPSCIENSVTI
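Xylenol orange chromogenic assay: hydroperoxide from 12hLO oxidises Fe(II), giving red-shifted Fe(III)-XO absorbance. Conditions: 150 nM enzyme, 40 uM arachidonic acid, 25 mM Hepes pH 7.0, 0.01% Triton X-100, 30 min, room temperature.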
IMPase cell inh: cell-permeable inhibitors of inositol monophosphatase (IMPase). CHO-M1 cells, IP1 accumulation, HTRF TR-FRET ratio. inhibition (IP1 accumulation), % at 46.1 µM. 120,000 tested, under 10 active. AID 901; active = well fitted curve in the direction sought with a large enough effect in the signal ratio, not every such curve was filed as active; inconclusive = small, poorly fitted or top-dose-only effect, or a change in a side signal; inactive = no such curve, though single readings can be large or run the other way; the % refers to the signal ratio;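 also: cells stimulated with carbachol in lithium chloride buffer; plate controls were DMSO basal wells for no effect and reference inhibitor wells for full effect; higher means more IMPase inhibition seen as more IP1 and lower FRET ratio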
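Cellular IMPase inhibition is scored as a rise in cytosolic IP1, detected by competitive TR-FRET between d2-labelled IP1 and a europium anti-IP1 antibody. M1-expressing CHO cells were stimulated with carbachol for 30 min at 37C, with lithium (50 mM LiCl) present in the buffer.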
PNC assembly inh: inhibitors of perinucleolar compartment assembly; AID 2417; activity change (PNC), negative = inhibition, % at 10 µM; 140,000 tested, 3.1% active; PC3M PTB-GFP, PNC prevalence imaging, 16 h; active compounds read low;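 active = readout at or below -70, meaning at least 70% loss of cells showing the perinucleolar compartment, a nuclear body marking cancer cells; inconclusive = readout between -30 and a set limit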;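 also: plate controls were DMSO wells for no effect and camptothecin positive control wells for full effect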
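Compounds are pinned in duplicate onto adhered PC3M cells stably expressing GFP-tagged PTB and incubated 16 h at 37 C. Cells are then fixed, nuclei stained with Hoechst, and PNC-positive cells counted.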
HPGD block: inhibitors of human 15-hydroxyprostaglandin dehydrogenase (HPGD); P15428; purified HPGD, NADH fluorescence kinetic, PGE2 substrate; Potency, µM, without a hit: top-dose activity change, negative = inhibition, actives largely listed as inhibitors; 150,000 tested, 4.3% active; AID 894; active = well fitted inhibition curve with a large enough effect, not every such curve was filed as active; inconclusive = small, poorly fitted or top-dose-only effect, or another doubt; inactive = no such curve, though single readings can be large or run the other way; also: potency is read from the fitted curve at half-maximal effect
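20 nM HPGD preincubated 15 min at room temperature with compound in 50 mM Tris-HCl pH 8, 0.01% Tween 20. Started with 1 mM NAD+ and 30 uM prostaglandin E2; NADH fluorescence (360/450 nm) read 5 times over 30-s intervals, last minus first.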
An asterisk follows results filed as active; ? = inconclusive; · = no result shown; [ ] = remark or other dose. Unless noted, calls follow the shape of the dose curve; as a rule, active = well fitted curve in the direction sought with a large enough effect; inconclusive = small, poorly fitted or top-dose-only effect, or another doubt; inactive = no such curve, though single readings can be large; an effect the other way counts as inactive or inconclusive. Unless noted, % is scaled to controls: 0 for no effect and ±100 for the full control effect.

SMILES	IMPase Li cell	ALDH1A1 inh	ALOX12 inhib	IMPase cell inh	PNC assembly inh	HPGD block
O=C(NC1CCCCC1NC(=O)c1ccco1)c1ccco1 (stereo not given)	7.4%	17.4%	1.4%	9.0	-84.9*	-9.1%
O=c1cc(-c2cccc(O)c2)oc2c(O)c(O)ccc12	14.7%	?	-27.2%	?	·	3.16µM*
Cc1c(O)nc(SCC(=O)Nc2ccc(Cl)cc2Cl)n(-c2ccc(F)cc2)c1=O	·	·	·	4.9	·	·
O=[N+]([O-])c1ccc(O)c(N=Cc2sc3ccccc3c2O)c1	33.8%	?	-3.9%	·	15.2	14.1µM*
O=C(CNC(=O)c1ccccc1)OCC(=O)N1c2ccccc2Sc2ccccc21	2.7%	-3.4%	-0.7%	·	10.7	-18.9%
Cc1ccccc1OCCNC(=O)CSc1ccc(C(F)(F)F)cc1[N+](=O)[O-]	12.4%	12.6µM*	0.2%	-3.4	-9.4	25.1µM*
COc1cccc(-c2cncnc2NCc2cccs2)c1	23.6%	?	·	·	·	·
Cc1occc1C(=O)Nc1cccc([N+](=O)[O-])c1	-2.0%	1.3%	-3.4%	·	9.3	-6.3%
COC(=O)CC(=O)Cc1nc(N)nc(Nc2ccc(C)c(C)c2)n1	-18.0%	1.4%	3.5%	2.3	-100.0*	-12.1%
Cc1cc(C)n2nc(SCC(=O)N(C)C)nc2n1	7.2%[38.3 µM]	-0.3%	0.7%	3.5	?	-3.0%
O=C(CSc1ncn(-c2ccccc2)n1)Nc1ccc(Br)cn1	22.1%[38.3 µM]	?	-9.4%	8.2	-11.0	28.2µM*
Nn1c(SCC(=O)N2CCCc3ccccc32)nnc1-c1ccccc1	22.7%[38.3 µM]	-8.2%	1.6%	8.7	-23.3	3.7%
COc1ccccc1OCc1ccc(C(=O)N2CCOCC2)o1	-3.5%	25.1µM*	1.6%	·	2.8	-7.3%
CC(C)=CCC/C(C)=C\COc1c2ccoc2cc2oc(=O)ccc12	31.3%	?	-2.0%	7.5	·	?
COc1ccc(-c2nc3cnc(OC)nc3n(Cc3cccs3)c2=O)cc1	?	?	-0.8%	·	·	?
Nc1ncnc2[nH]c(=O)[nH]c12	0.2%	-0.9%	0.3%	·	·	-5.3%
O=C(Nc1nncs1)C1COc2ccccc2O1 (stereo not given)	31.0%[38.3 µM]	2.8%	-1.4%	9.0	13.5	?
Cc1sc(-n2c(C)cc(/C=C3\SC(=S)NC3=O)c2C)c(C#N)c1C	-9.9%[38.3 µM]	11.5%	-2.2%	-18.2	40.6	?
CC(OC(=O)c1nsc(Cl)c1Cl)C(=O)NCc1ccco1 (stereo not given)	1.5%[38.3 µM]	2.5%	-0.1%	9.0	-7.8	-20.0%
O=C(COc1ccccc1)NC(=S)Nc1cccc([N+](=O)[O-])c1	5.4%	?	-2.2%	-4.0	-0.4	28.2µM*
COc1cccc(NC=C2C(=O)OC3(CCCCC3)OC2=O)c1	13.5%[38.3 µM]	1.58µM*	-7.2%	5.5	21.9	-23.7%
Cc1cc(C)cc(NC(=S)/C(=C(\[O-])c2ccc(Cl)s2)[n+]2cccc(C)c2)c1	13.7%	25.1µM*	·	·	·	·
Cc1ccc(-c2nnc(N3CCN(C(=O)COc4ccccc4)CC3)c3ccccc23)cc1	37.2%[38.3 µM]	28.2µM*	-2.3%	7.3	52.8	-17.7%
Cn1c(=O)n(Cc2ccccc2F)c(=O)c2c1nc1n2CCN1Cc1ccco1	-4.5%	7.94µM*	·	·	·	·
COC(=O)c1ccc(Cl)c(NC(=O)NC23CC4CC(CC(C4)C2)C3)c1	31.1%[38.3 µM]	-5.1%	-1.7%	2.7	11.8	-10.8%
SMILES	IMPase Li cell	ALDH1A1 inh	ALOX12 inhib	IMPase cell inh	PNC assembly inh	HPGD block
O=C(NCC1CCCO1)Nc1ccc2c(c1)OCO2 (stereo not given)	0.8%	-2.2%	·	·	·	·
Cc1ccccc1N1Cc2ccccc2C1	6.4%	28.2µM*	-1.4%	·	-28.0	?
CCOC(=O)c1c(-c2cccs2)csc1NC(=O)CN1CC(C)OC(C)C1 (stereo not given)	47.7%[38.3 µM]	?	-4.3%	12.8	22.1	-29.6%
O=C1CCCC(=O)C1CS(=O)(=O)c1ccccc1	2.8%	12.6µM*	·	·	·	·
COC(=O)c1ccc(NC2CC(=O)N(c3ccccc3C)C2=O)cc1 (stereo not given)	28.9%[38.3 µM]	12.6µM*	4.7%	13.9	17.8	-17.4%
COc1ccc(N2C(=O)CC(N3CCN(Cc4ccc5c(c4)OCO5)CC3)C2=O)cc1 (stereo not given)	23.4%	28.2µM*	·	·	·	·
Cc1ccc2oc(-c3ccccc3)c(C(=O)O)c(=O)c2c1	-10.3%[38.3 µM]	?	-5.3%	-2.1	65.6	14.1µM*
CC(=O)NC(Cc1ccc(C(C)C)cc1)C(=O)NC1CCN(c2nc(C)cc(C)n2)CC1 (stereo not given)	-15.5%[38.3 µM]	?	0.0%	4.3	-7.6	-13.8%
O=C(CCSc1ccccc1)NCCSCc1ccccc1	-7.1%	?	-6.9%	·	-26.5	14.1µM*
O=C1[C@H]2[C@H]3[C@H](O)[C@H](O)C/C(=N/OCc4ccccc4)[C@H]3CC[C@@H]2C(=O)N1Cc1ccc2c(c1)OCO2	·	-4.1%[13.5 µM]	·	·	·	·
CCOC(=O)C1CCN(C(=O)C2c3ccccc3C(=O)N(C)C2c2ccc(OC)cc2)CC1 (stereo not given)	14.4%[38.3 µM]	2.82µM*	4.4%	-0.9	-29.5	-5.5%
Cc1ccc(-n2c(CSc3nc(C)cc(C)n3)nnc2SCC(=O)N2CCCC2)cc1	-8.4%[38.3 µM]	?	-7.1%	-1.7	-100.0*	3.5%
O=C(NCC(c1cccnc1)N1CCN(c2ccc(F)cc2)CC1)c1ccc(F)cc1 (stereo not given)	51.6%[38.3 µM]	31.6µM*	-6.7%	-6.5	-20.7	-12.1%
Cc1nnc(SCc2nnc(-c3cccs3)o2)n1Cc1ccccc1	8.0%	12.6µM*	·	·	·	·
O=C(CSCc1ccc(Cl)cc1)c1ccco1	-6.6%[38.3 µM]	?	-6.8%	-6.8	2.7	22.4µM*
COCCCN1C(=O)c2ccc(C(=O)Nc3cccc(OC)c3)cc2C1=O	-14.9%[38.3 µM]	1.58µM*	-3.2%	2.1	31.3	-13.1%
Cc1ccccc1NS(=O)(=O)c1cc(S(C)(=O)=O)ccc1Cl	27.7%[38.3 µM]	20µM*	-1.2%	6.3	16.5	-1.6%
O=C(c1ccncc1)N1CCC2(CCN(Cc3ccncc3)CC2)CC1	9.1%	-8.2%	0.9%	·	·	-3.2%
CN1CCc2nc(SCc3ccc(C(C)(C)C)cc3)c(C#N)cc2C1	11.5%[38.3 µM]	0.4%	0.4%	1.4	92.8	28.2µM*
COc1ccc(OC)c(NC(=O)CSc2ncnc3c2cnn3-c2ccccc2Cl)c1	20.3%	15.8µM*	3.4%	-1.3[0.0738 µM]	?	-20.9%
Cc1ccc(C(=O)/C=C/C(=O)c2ccc(C)cc2)cc1	16.5%	0.891µM*	·	·	·	·
CCOc1cc(/C=C2\N=C(SC)SC2=O)cc([N+](=O)[O-])c1OC(C)=O	8.4%[38.3 µM]	28.2µM*	-6.3%	10.0	26.0	15.8µM*
Cn1c(=O)c2cc3c(nc2n(C)c1=O)CC(c1ccccc1)CC3=O (stereo not given)	·	14.1µM*	·	·	·	·
O=C1CC(c2ccc(O[C@@H]3OC(CO)[C@@H](O)C(O)C3O)cc2)Oc2cc(O)ccc21 (stereo not given in full)	3.0%	4.5%	·	·	·	-9.2%

Compound activity as filed in PubChem BioAssay.
